Shown are actives, neighbours in structure and some others; about 8% of the full set was active somewhere.
KB-3-1 cytotox: KB-3-1 parental cell cytotoxicity | KB-3-1 viability, CellTiter-Glo ATP luminescence, 72 h | Potency, µM (titrated, usually from 46.1 µM), most hits filed as cytotoxic | 1.4% of 400,000 active | AID 1347075; further: on the % scale 0 is the no-effect control and ±100 the full control effect; nearly all actives have a fitted effect of over 60% in size
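Cells are dispensed, compounds pinned in, plates held at 37 °C for 72 h, then CellTiter-Glo is added and luminescence read after 10 minutes. Cell line: parental KB-3-1 in phenol-red-free DMEM, 10% FBS.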
HT1080 IDH1KD tx: kills HT-1080 cells with IDH1 knockdown; HT-1080 IDH1 knockdown viability, ATP luminescence, 48 h; Potency, µM (doses to about 46.1 µM), without a hit: top-dose activity, negative = toxicity, most hits filed as cytotoxic; 2% of 360,000 active;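 further: 0% = DMSO wells and -100% = cell-free medium wells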
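After a 2 h attachment period, IDH1KD HT-1080 cells took pin-transferred compound for 48 h at 37 °C; ATP-based luminescence after 10 min room-temperature reagent incubation reported viability.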
HT1080-NT tox: kills 2HG-producing HT-1080-NT fibrosarcoma cells | 1.6% of 360,000 active | AID 686970 | HT-1080-NT fibrosarcoma viability, CellTiter-Glo ATP luminescence, 48 h | Potency, µM (doses to about 46.1 µM), without a hit: at the top dose activity, negative = less viability, hits mostly cytotoxic;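 further: NT is the 2HG producing partner of a matched IDH1 knockdown line; 0% = DMSO-treated cells and -100% = media-only wells without cells; nearly all actives have a fitted effect of over 55% in size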
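Fibrosarcoma NT cells, 750 per well in 5% FBS RPMI, were exposed to compound for 48 hours. Viability: CellTiter-Glo luminescence.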
SW480 rereplic: DNA re-replication induction in SW480 cells. SW480 DNA re-replication, Hoechst DNA content imaging, 48 h. Potency, µM (doses to about 46.1 µM), without a hit: at the highest dose re-replication activation, actives largely listed as activators. 1.8% of 340,000 active. AID 624297; further: % of control where 0% means no effect; nearly all actives have a fitted effect of over 55% in size
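Treated cells incubate 48 hr (37 C, 5% CO2), are stained 40 min with Hoechst, and nuclear fluorescence is enumerated; a rise in nuclei with high DNA signal marks re-replication.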
KB-V1 cytotox: KB-V1 MDR subline cytotoxicity; 3.4% of 400,000 active; KB-V1 MDR cells viability, CellTiter-Glo, 72 h; Potency, µM (highest dose often 46.1 µM), hits mostly cytotoxic; AID 1347076; further: on the % scale 0 is the no-effect control and ±100 the full control effect; nearly all actives have a fitted effect of over 60% in size
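Compound-treated KB-V1 multidrug-resistant cells, 72 h, 37 degrees C; viability by CellTiter-Glo. Fitted qHTS curves give the values.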
MCF10A rereplic: induces DNA re-replication in MCF 10a normal breast cells | 2.9% of 350,000 active | Potency, µM (doses to about 46.1 µM), inactives show at the highest dose activity, positive = re-replication, actives largely listed as activators | MCF 10A DNA re-replication, Hoechst nuclear intensity, 48 h; further: % of control where 0% means no effect; nearly all actives have a fitted effect of over 50% in size
An asterisk follows results filed as active; i = inactive; ? = inconclusive; . = no result given; [ ] = another dose, or the depositor's remark. The call rests on the fitted dose curve; in most records, active means well fitted curve in the direction sought with a large enough effect; inconclusive means small, poorly fitted or top-dose-only effect, or another doubt; inactive means no such curve, though single readings can be large; an effect the other way counts as inactive or inconclusive. Potency means the concentration at half of the fitted maximal effect.

SMILES | KB-3-1 cytotox | HT1080 IDH1KD tx | HT1080-NT tox | SW480 rereplic | KB-V1 cytotox | MCF10A rereplic
COc1cc(-c2ccc3sc(-c4ccsc4)c(C#CCO)c3c2)cc(OC)c1OC | i | ? | ? | 0% | i | 12µM*
O=C(Nc1ccn(Cc2c(F)c(F)cc(F)c2F)n1)c1ccc(COc2ccc(Cl)cc2Cl)o1 | i | -26% | -24% | 3% | 8.2µM* | 19%
CCC(C)Nc1nc(-c2ccccn2)nc2ccccc12 (centres undefined) | 15µM* | ? | ? | 6% | ? | 0%
Cc1nn(-c2ccccc2)c2c1C(c1cccnc1)N1C=C(S(=O)(=O)N3CCCCC3)C=CC1=N2 (centres undefined) | i | 0% | -3% | 11% | ? | 1%
S=C1SCN(Cc2ccccn2)CN1Cc1ccco1 | i | 16µM* | ? | 7.3µM* | ? | 4.1µM*
CCOc1cc(CNCc2cccs2)cc(Br)c1OCC | ? | ? | ? | ? | i | 27%
COc1ccccc1NS(=O)(=O)c1cc(NC(=O)Nc2ccccc2)ccc1N1CCCCC1 | i | 7% | 4% | 2% | ? | 1%
CCOC(=O)Nc1ccc2nc(-c3cscn3)[nH]c2c1 | 2.6µM* | 26µM* | ? | . | 3.7µM* | .
COc1cccc(NC(=O)Nc2nnc([C@@H]3C[C@H](O)[C@@H](CO)O3)s2)c1 | i | 0% | 12% | . | i | .
CCN1/C(=C\C=C2\C(=O)N(c3ccccc3)C(=S)N2C)Sc2ccccc21 | i | 19% | -3% | 3% | i | -3%
COC(=O)c1cc(OC)c(OC)cc1NCC(=O)Nc1ccc(OC)c(OC)c1 | i | 0% | 1% | -120% | ? | 9%
CN(C(=O)c1cccc(NC(=O)Cc2ccc(NC(=O)C3CCCN(C(=O)C4CCC4)C3)cc2)c1)C1CC1 (centres undefined) | i | 8% | 3% | 7%[9.22 µM] | i | -10%
Cc1ccccc1-c1ccc(CN2C(C(C)C)C(=O)N(Cc3cn(CCC4OCCO4)nn3)CCS2(=O)=O)cc1 (centres undefined) | i | ? | ? | . | ? | .
COc1ccc(C(=O)NC(Nc2ccccc2)C(Cl)(Cl)Cl)cc1 (centres undefined) | ? | -18% | -6% | 2% | 8.2µM* | ?
Cc1nc2ccccc2n1-c1nc(-c2ccco2)cc(C(F)(F)F)n1 | i | 5.6µM* | 5.6µM* | ? | i | ?
Cc1nnc(NC(=O)CSc2nnc(C(C)NC(=O)c3ccccc3F)n2C)s1 (centres undefined) | i | 21% | 12% | ? | i | -3%
COC(=O)c1ccc2c(=O)n(CC3CCCO3)c(SCC(=O)Nc3ccccc3OC)nc2c1 (centres undefined) | i | 3% | 3% | 4% | 3.3µM* | 7%
Cc1cc(/C=C(\C#N)C(=O)NC2CCCCCC2)c(C)[nH]1 | i | -19% | -8% | -4% | ? | -27%
CCOC(=O)COc1ccc2c3c(c(=O)oc2c1)CCCC3 | i | 8% | 2% | 2% | i | -12%
Cn1cc(CN2CCC[C@H]2CO)c(-c2cccc(Cl)c2)n1 | i | 5% | 4% | -10% | i | -1%
CCn1cc(CNC(=O)c2cc(COc3ccc(F)cc3Cl)on2)cn1 | ? | -22% | ? | 18µM* | ? | ?
COc1cc(-n2c(C)nc3cc(C(=O)NCC4CCCO4)ccc32)cc(OC)c1OC (centres undefined) | ? | 13% | -2% | 2% | i | -1%
CCOC(=O)c1sc(NC(=O)C(OC(C)=O)c2ccccc2)nc1C (centres undefined) | i | 2% | 5% | 15% | i | 4%
S=c1sc2c(Cl)ncnc2n1-c1ccccc1 | ? | ? | 21µM* | ? | ? | 2.1µM*
CCc1cc(C(=O)OCC(=O)N2CCC(c3ccccc3)=N2)sc1C | i | 19% | 18% | 0% | i | 6%
SMILES | KB-3-1 cytotox | HT1080 IDH1KD tx | HT1080-NT tox | SW480 rereplic | KB-V1 cytotox | MCF10A rereplic
O=c1c2ccccc2[nH]c2ccc(F)cc12 | i | -3% | -4% | 16µM* | i | 9.2µM*
O=C(O)c1cccc2c1Cc1cc([N+](=O)[O-])ccc1-2 | ? | -21% | 0% | -3% | i | 2%
COc1ccc2[nH]cc(C(=O)CCl)c2c1 | 12µM* | 7.3µM* | 5.8µM* | ? | ? | 21µM*
CCCCC#Cc1cncc(C(=O)NN)c1 | i | -19% | -11% | ? | i | 7%
CCc1ccc(OCC(=O)Nc2cccc3c2CCCC3)cc1 | i | 0% | -1% | 7.3µM* | i | 2%
CC(=O)N(Cc1ccc(Br)cc1)c1ccccc1C(=O)O | i | 9% | -1% | 2.6µM* | i | -2%
CCOC(=O)c1c(C)c(C(=O)NCc2cccs2)c(C)n1CC | i | 5% | ? | -8% | 15µM* | -2%
COc1cc(/C=C2\CCCc3c2nc2ccccc2c3C(=O)O)cc(OC)c1O | i | 8% | -1% | 26µM* | i | -2%
Cc1ccc(C2(c3ccc(C)cc3)NC(=O)N(CC(=O)NCCCN3CCCC3=O)C2=O)cc1 | i | -18% | -18% | 2% | ? | 1%
CC(/C=C/c1ccco1)=N\NC(=O)C(O)c1ccccc1 (centres undefined) | i | -8% | -9% | 0% | i | 23µM*
COC(=O)c1ccc(C(=O)NC2CCCc3c2cnn3-c2ccccc2F)nc1 (centres undefined) | ? | ? | ? | 18µM* | 4.1µM* | 15µM*
CCC(O)CC(C(=O)NNc1ccccc1)C(=O)NNc1ccccc1 (centres undefined) | ? | 5.8µM* | 2.6µM* | -76% | i | ?
CCOC(=O)c1ccc(NC(=O)COc2ccccc2CNC2CCCC2)cc1 | ? | 23µM* | 23µM* | 4% | ? | 5%
CC(C)(C)C(=O)/C(=C/c1ccc(Cl)cc1)n1cncn1 | ? | -22% | 16µM* | ? | ? | 6.5µM*
N#Cc1cc2c(nc1SCC(=O)Nc1sc3c(c1C#N)CCC3)CCCCCC2 | i | -6% | 3% | ? | i | 3.3µM*
O=C(O)c1cccc(Oc2ccccc2[N+](=O)[O-])c1 | i | 13% | 9% | -24% | i | 0%
O=C(O)CCN1C(=O)C2C3C=CC(C3)C2C1=O (centres undefined) | i | 3% | 3% | 0% | i | ?
Cn1c(=O)n(C)c2cc(N3CCCCC3)c(NC(=O)c3ccc(C(C)(C)C)cc3)cc21 | i | . | . | . | ? | .

Bioassay records as filed in PubChem.
